From PubChem
Bcl-xL primary – inhibitors of human Bcl-xL, primary screen, biochemical, fluorescence polarization, HTS. GST-Bcl-xL / FITC-Bim BH3 peptide fluorescence polarization. inhibition, % at 10.9 µM. hit rate 0.7% among 320,000;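 active = inhibition above the mean of all tested compounds plus 3 SD, cutoff set per campaign, cut at about 30% in these data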;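 note: 0% = DMSO wells and 100% = unlabeled Bim-BH3 peptide competitor; inhibitors lower millipolarization by displacing the labeled peptide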
MEX-5 binding – MEX-5 zinc finger RNA-binding disruptors – biochemical, C. elegans, fluorescence polarization, MLPCN library, primary screen; MEX-5/FITC-TCR2 RNA binding; stronger effect = lower value; activity score (negative = inhibition of binding), % at 10 µM; hit rate 0.38% among 300,000; AID 1832, 2009;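 active = inhibition past about -25% in most replicates, and total fluorescence under double the plate's negative control median, limit read from the data; inconclusive = replicates evenly split on the limit, or fluorescence at least double controls; inactive = too little inhibition in most replicates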;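 note: 0% = DMSO and -100% = 5 µM competing unlabeled TCR2 RNA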
IDE cell inh – human IDE inhibitors in live cells, primary screen, fluorescence polarization, HEK cells, FAbetaB substrate; Insulin-degrading enzyme (Homo sapiens), P14735; FAbetaB cleavage; inhibition, % at 5.59 µM; hit rate 0.41% among 320,000;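 active = percent inhibition above the average of all tested compounds plus 3 SD, set per screening campaign, cut at about 16% in these data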;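 note: IDE supplied by intact live HEK cells; FP after avidin binding of uncleaved biotin substrate so inhibition keeps polarization high; 0% = DMSO wells and 100% = 60 µM reference IDE inhibitor Ii1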
MCL1 BIM primary – inhibitors of MCL1 binding to BIM-BH3, primary screen, biochemical, fluorescence polarization; Induced myeloid leukemia cell differentiation protein Mcl-1 (Homo sapiens), Q07820; GST-MCL1 / FITC-Bim-BH3 fluorescence polarization; inhibition, % at 10.9 µM; hit rate 0.68% among 320,000;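 active = inhibition above the mean inhibition of all tested compounds plus 3 SD, set per campaign, cut at about 40% in these data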;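 note: 0% = DMSO wells and 100% = unlabeled Bim-BH3 peptide control; higher means more loss of mP so more displacement of Bim peptide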
Target sequence (Q07820 whole entry, looked up): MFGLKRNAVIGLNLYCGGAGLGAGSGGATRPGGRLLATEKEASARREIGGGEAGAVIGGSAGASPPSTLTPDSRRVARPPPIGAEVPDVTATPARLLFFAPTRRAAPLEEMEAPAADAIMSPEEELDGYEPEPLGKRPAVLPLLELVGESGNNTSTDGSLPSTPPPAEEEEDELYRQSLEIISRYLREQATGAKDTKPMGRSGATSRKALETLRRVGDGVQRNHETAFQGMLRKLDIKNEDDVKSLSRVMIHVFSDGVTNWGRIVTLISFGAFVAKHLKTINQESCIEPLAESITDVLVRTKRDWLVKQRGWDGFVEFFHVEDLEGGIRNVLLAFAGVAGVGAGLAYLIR
GLD-1 RNA inh – GLD-1/TGE RNA complex disruptors, primary screen, biochemical, fluorescence polarization; Female germline-specific tumor suppressor gld-1 (Caenorhabditis elegans), Q17339; purified GLD-1 + fluorescein TGE RNA; inhibition, % at 5.96 µM; hit rate 0.44% among 320,000; AID 2280, 2010;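 active = percent inhibition above a per-plate cutoff, the plate mean of test compounds plus 3 SD, cut at about 30% in these data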;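 note: 0% = DMSO wells with GLD-1 and probe and 100% = wells lacking GLD-1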
IDE cell activ – human IDE activators in live cells, primary screen, fluorescence polarization, HEK cells, FAbeta-B substrate; FAbeta-B cleavage; 0% vehicle, 100% cell-free pure enzyme wells; activation, % at 5.96 µM; hit rate 0.073% among 340,000; Insulin-degrading enzyme (Homo sapiens), P14735;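 active = activation above the mean of all tested compounds plus 3 SD, set per screening campaign, cut at about 17% in these data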
* hit, by the source's call; ? = inconclusive; nt = no result given. A selection: hits, their analogues and other compounds. The true share with any hit is near 1.5%.

SMILES	Bcl-xL primary	MEX-5 binding	IDE cell inh	MCL1 BIM primary	GLD-1 RNA inh	IDE cell activ
CC(=O)Nc1ccc(NC(=O)c2cc(=O)c3cc(C)c(C)cc3o2)cc1	-1.6	1.1	-5.8	-6.7	-6.2	-2.0
CCCCNC(=O)CSc1nnc(Cc2ccc(Cl)c(Cl)c2)c(=O)[nH]1	5.8	-0.1	-6.8	14.8	-1.7	3.1
COC(=O)C1=C(C)N(c2ccccc2)/C(=C/c2ccco2)C1=O	7.5	-28.4*	0.3	11.2	5.3	5.6
CN(C)c1ccc(/C=C/c2ccc3ccccc3n2)cc1	-22.3	1.5	15.7	-58.9	-68.3	-7.2
CSc1nc(NCCN(C)C)c2sc3nc(-c4ccco4)c4c(c3c2n1)CCC4	nt	nt	nt	nt	nt	2.7
C=CCN1C=C2C(=O)C(C)(OC(=O)CC)C(=O)C=C2C=C1CCCC (stereo not given)	28.7	-7.1	9.9	28.6	41.7*	4.7
O=C(NCCCO)Nc1ccc2nc(-c3ccco3)c(-c3ccco3)nc2c1	119.5*	nt	0.0	158.4*	53.6*	nt
CCCCC1=CC2=CC(=O)C(C)(OC(=O)CC)C(=O)C2=CO1 (stereo not given)	18.1	-23.2	3.3	31.7	36.8*	2.0
CN1CCc2c(sc3c2C(=O)NC(c2cccs2)N3)C1 (stereo not given)	32.5*	-13.7	8.3	32.5	-31.0	-4.4
COCCCNc1nc2nonc2nc1N1CCC(C(C)N2CCOCC2)CC1 (stereo not given)	-0.7	0.7	-0.5	0.9	-5.0	5.3
Cc1ccccc1C(=O)Nc1ccnn1C1CCN(C2CCSCC2)CC1	35.7*	-12.9	0.8	35.6	11.5	0.4
Cc1ccccc1C1=N/C(=C/c2cccs2)C(=O)O1	2.3	-27.5*	3.6	6.7	0.8	5.6
O=C(Nc1ccccc1)N1CCN(c2nc(-c3ccccc3)ns2)CC1	3.3	0.1	13.9	4.5	10.1	-26.0
CC(=O)c1ccc(NC(=O)c2cccs2)cc1	1.8	-0.5	7.7	0.5	1.1	0.3
O=C(O)c1cccc2c1C(=O)c1ccc(N3CCCCC3)cc1S2(=O)=O	16.0	nt	5.1	-2.3	-11.0	-2.4
O=[N+]([O-])c1ccc(O)c(/C=N/n2cnc3ccccc32)c1	4.4	-1.2	-3.6	8.7	-3.3	2.1
COc1ccc(C(=O)c2sc(Nc3ccccc3)c(C(=O)Nc3ccc(OC)c(OC)c3)c2N)cc1	62.7*	-0.3	2.2	4.7	3.4	5.2
CCN(CC)C1=CC2=CC(=C(C#N)C#N)CCC2CC1 (stereo not given)	51.8*	?	-20.1	20.0	-172.8	44.4*
CC(=O)Nc1ccc(NC2=CC(=O)c3ccccc3C2=O)cc1	10.8	-0.7	6.2	2.0	1.2	-0.4
CCNc1nc(NC(C)C)nc(Oc2ccc(/C=N/O)cc2)n1	3.1	0.6	1.4	7.8	6.3	4.2
COc1ccc(/C=C2/CCc3ccccc3C2=O)cc1OC	7.7	-3.1	-5.3	8.7	10.7	1.8
NC(=O)c1ccccc1NC(=O)/C=C/c1ccccc1	-7.0	-4.8	0.7	-11.8	2.5	-0.1
COc1ccc(CCN(C(=O)c2snc(C(N)=O)c2N)C(C)C(=O)NC2CCCCC2)cc1OC (stereo not given)	12.1	0.8	-3.9	14.1	-4.6	-2.1
CCNS(=O)(=O)c1cc(OC)c(Cl)cc1OC	5.9	-0.9	-0.3	4.2	-1.6	3.9
Cc1ccc(NC(=O)COc2ccc(/C=C3/SC(=Nc4ccccc4)N(Cc4cccnc4)C3=O)cc2)cc1	-9.7	-59.8*	2.1	-13.9	-8.5	1.1
O=C1N=C(N2CCOCC2)S/C1=C\c1ccc(-c2ccccc2Cl)o1	40.0*	?	0.5	31.3	-1.9	-1.3
C#CCOCCOCCOCCNc1nc(N2CCN(C(=O)CCCCCCCCCCNC(=O)Cn3cc(CCCCCN)nn3)CC2)nc(N2CCN(C(=O)CCCCCCCCCCNC(=O)Cn3cc(C[C@@H](C)O)nn3)CC2)n1	-60.0	nt	1.6	-164.6	3.1	22.1*
CCOc1cc(C=C2C(=O)c3ccccc3C2=O)ccc1OCC(=O)Nc1ccc(C)cc1	15.3	-36.1*	2.4	19.8	5.9	4.9
